Results as given in PubChem BioAssay AID1233 (SRMLSC, 2008).
Measured potencies and affinities stand elsewhere. Values without a mark were called inactive.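 Rule for the calls: active = a dose-response curve fit returns a half-maximal inhibitory concentration, extrapolated values included; inactive = the fit returns no such concentration.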

The molecules below were run against HMG-CoA reductase [Enterococcus faecalis] (UniProt Q9FD70) (assay: inhibitors of E. faecalis class II HMGR, confirmation, biochemical, Enterococcus faecalis (AID 1233;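 note: 0% = full reaction carrier wells and 100% = background wells lacking mevalonate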)). Conditions: purified E. faecalis HMGR, NADPH absorbance 340 nm kinetics; series mostly up to 100 µM; inhibition: at the top concentration.

| SMILES | inhibition |
| --- | --- |
| O=C(Nc1ccc(N2CCOCC2)c(Cl)c1)c1ccc([N+](=O)[O-])o1 | -10.3% |
| S=C1NCCc2ccc(Cl)cc2C1c1ccccc1 (stereo not drawn) | -3.66% |
| CCOC(=O)c1c(C)oc2c1c(C=NCCO)c(O)c1ccccc12 | 8.35% |
| O=C(COc1cccc(NC(=O)c2ccco2)c1)c1ccc(F)cc1 | 1.51% |
| NCCc1nnc(SCc2ccc(F)cc2)o1 | 0.65% |
| COCCN(C(=O)CNC(=O)c1cccs1)C(C(=O)NC1CCCCC1)c1ccco1 (stereo not drawn) | -0.13% |
| Cn1nccc1C(=O)N1CCc2ccccc21 | -1.21% |
| CCOC(=O)c1cnn(-c2nc(-c3ccccc3)cs2)c1C(F)(F)F | -2.29% |
| COCCCNC(=O)CCCC(=O)NCCCOC | -2.96% |
| CCCCC(=O)Nc1nnc(C2=COCCO2)o1 | -4.28% |
| COc1ccc(C[C@H]2COC(=O)[C@@H]2Cc2ccc(OC3OC(CO)C(O)C(O)C3O)c(OC)c2)cc1OC (stereo partly drawn) | -5.86% |
| COc1ccc(N2C(=O)CS/C2=C\[N+](=O)[O-])cc1 | -4.2% |
| CCc1ccc(NC(=O)CN2C(=O)C(=O)N(Cc3ccccc3)C2=O)cc1 | -2.36% |
| CCc1ccc(NC(=O)CN(c2cccc(C)c2)S(C)(=O)=O)cc1 | -1.92% |
| O=C(N/N=C/c1cc(Br)cc(Br)c1O)c1cccc(N2CCCC2=O)c1 | -8.18% |
| Cc1ccc(-c2noc(CSc3nnc(Cc4ccccc4)n3-c3ccc(Cl)cc3)n2)cc1 | 4.74% |
| O=C(CSc1nc2ccccc2n1CCc1ccccc1)N1CCOCC1 | -2.07% |
| COc1ccc(C(=O)/C=C/c2ccc(N3CCCCC3)c([N+](=O)[O-])c2)c(OC)c1 | -3.89% |
| CCn1c(C)nc2cc(S(=O)(=O)C(F)(F)C(F)C(F)(F)F)ccc21 (stereo not drawn) | -0.73% |

| SMILES | inhibition |
| --- | --- |
| S=C(NCCc1ccccc1)N1CCN(Cc2ccccc2)CC1 | -0.76% |
| O=C(NCc1ccc2[nH]c3c(c2c1)CCCC3)c1ccc(S(=O)(=O)N2CCCC2)cc1 | 0.84% |
| Cc1ccc(C)c(N=Cc2ccc(-c3ccc([N+](=O)[O-])cc3)o2)c1 | -5.67% |
| Cc1cc(Nc2cccc([N+](=O)[O-])c2)c2ccccc2n1 | -2.62% |
| NNc1nc2c(Cl)ccc(Cl)c2s1 | -11.5% |
| CC(C)N(C(=O)Cn1cnc2cc([N+](=O)[O-])ccc2c1=O)C(C)C | -1.92% |
| CCCCN(C(=S)Nc1cccc(C)c1C)c1c(N)n(CCC)c(=O)[nH]c1=O | -2.1% |
| COc1ccc(N=C2C(=O)Nc3ccccc32)cc1 | -0.06% |
| O=[N+]([O-])c1ccc(N/N=C/c2ccc(O)c(O)c2O)c(S(=O)(=O)N2CCOCC2)c1 | -14% |
| O=C1c2ccccc2NC(c2ccc(Cl)cc2Cl)N1O (stereo not drawn) | -1.95% |
| CCOC(=O)NC(=O)CN1C(=O)NC(C)(c2ccccc2)C1=O (stereo not drawn) | -1.73% |
| O=S1(=O)CC=C(CSC(=S)NC2CCS(=O)(=O)C2)C1 (stereo not drawn) | -6.87% |
| COc1ccc(N2CC(C(=O)NCCc3ccc(OC)c(OC)c3)CC2=O)cc1 (stereo not drawn) | -0.35% |
| Cc1ccccc1Nc1nnc(SCc2nc3ccccc3c(=O)[nH]2)s1 | -11.1% |
| COc1ccc(Cl)cc1NC(=O)CN(c1ccccc1)S(=O)(=O)N(C)C | -8.3% |
| C=CCOC(=O)c1sc(NC(=O)c2ccco2)nc1C | 1.77% |
| Cc1c(CN2CCc3c([nH]c4ccccc34)C2C2CCCCC2)cnn1C (stereo not drawn) | -10% |
| CCc1c(C)sc(NC(=O)C2CC2c2ccccc2)c1C(N)=O (stereo not drawn) | -0.13% |
| CN(C)c1ccc(P(=O)(OCc2ccccc2)C(O)c2ccncc2)cc1 (stereo not drawn) | -0.24% |
